FLuc counter – inhibits or activates purified firefly luciferase, miR-21 counter-screen | purified FLuc, Km substrates, luminescence inhibition | P08659 | 6.9% of 360,000 active | Potency, µM (top dose mostly 57.5 µM), for inactives: at the highest dose activity change, negative = inhibition, usual class: inhibitors;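 further: plate controls were vehicle for no effect and reference inhibitor for full effect; nearly all actives have a fitted effect of over 55% in size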
Target sequence (P08659 whole entry, looked up): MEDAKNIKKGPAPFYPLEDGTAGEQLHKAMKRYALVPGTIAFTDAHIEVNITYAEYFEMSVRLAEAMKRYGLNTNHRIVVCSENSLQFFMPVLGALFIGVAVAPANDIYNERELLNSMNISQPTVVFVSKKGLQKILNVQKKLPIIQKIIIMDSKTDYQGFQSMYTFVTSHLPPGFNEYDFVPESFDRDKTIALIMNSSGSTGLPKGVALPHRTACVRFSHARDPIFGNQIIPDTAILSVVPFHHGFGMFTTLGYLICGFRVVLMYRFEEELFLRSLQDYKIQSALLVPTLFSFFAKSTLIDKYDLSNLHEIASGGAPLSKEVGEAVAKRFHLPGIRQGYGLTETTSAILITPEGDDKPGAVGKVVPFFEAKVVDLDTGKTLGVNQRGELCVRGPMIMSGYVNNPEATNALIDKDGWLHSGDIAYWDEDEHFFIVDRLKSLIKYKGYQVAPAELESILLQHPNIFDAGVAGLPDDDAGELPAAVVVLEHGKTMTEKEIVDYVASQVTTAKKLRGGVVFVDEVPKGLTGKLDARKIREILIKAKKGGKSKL
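Purified P. pyralis luciferase, 10 nM final, with Km-level 10 uM D-luciferin and 10 uM ATP in 50 mM Tris acetate pH 7.5, 10 mM Mg acetate, 0.01% Tween-20, 0.05% BSA; 6-point qHTS titration about 60 µM downward; luminescence read.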
NPC1 promoter act – activates the NPC1 promoter. Huh7 NPC1 promoter luciferase reporter, 24 h. Potency, µM (doses to about 9.22 µM), for the others: at the highest dose activation, usual class: activators. 2.4% of 320,000 active. AID 485313; further: % of control where 0% means no effect; nearly all actives have a fitted effect of over 60% in size
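Huh7 reporter cells (NPC1 promoter driving luciferase) are dosed with compound for 24 h at 37 °C, 5% CO2; luciferase detection reagent is then added and luminescence measured after 10 min at ambient temperature.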
Rab9 prom act – activators of Rab9 promoter; Huh7 Rab9 promoter-luciferase reporter, luminescence, 24 h; 2.8% of 320,000 active; Potency, µM (doses to about 9.22 µM), for inactives: at the highest dose activation, negative = inhibition, actives largely listed as activators; AID 485297; further: % of control where 0% means no effect; nearly all actives have a fitted effect of over 60% in size
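Quantitative HTS format; Huh7 Rab9-luciferase reporter cells (1500/well) receive compound 2 h post-plating, incubate 24 h at 37 °C, then get luciferase reagent for 10 min before luminescence reading.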
SMN2 splice enh – increases expression of the SMN2 splice variant; HEK293 SMN2-luciferase splicing reporter, luminescence, 30-36 h; Potency, µM (titrated, usually from 46.1 µM), without a hit: at the top dose activity change, positive = activation, hits mostly activators; 2.8% of 210,000 active; AID 1458; further: % of control where 0% means no effect; nearly all actives have a fitted effect of over 55% in size
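HEK293 cells carry an SMN2 minigene-luciferase reporter in which exon 7 inclusion puts luciferase in frame. Cells were seeded at 2000 cells/well, attached for 10-12 hours, then exposed to compounds for 30-36 hours at 37C before ONE-Glo luminescence.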
ELG1 genotoxic – inducers of genotoxicity in HEK293T ELG1-luciferase cells; Potency, µM (titrated, usually from 46 µM), inactives show top-dose activity change, positive = activation, most hits filed as activators; AID 504466; HEK293T ELG1-luciferase reporter, luminescence, 16 h; 1.3% of 330,000 active; further: % of control where 0% means no effect; nearly all actives have a fitted effect of over 60% in size
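HEK293T cells expressing luciferase-tagged ELG1 were exposed to compound or DMSO vehicle for 16 hr at 37 °C and 5% CO2. Luciferase activity was then measured with ONE-Glo after 30 min at room temperature.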
ELG1 repair inh – ELG1-dependent DNA repair inhibition | 2.3% of 330,000 active | Potency, µM (doses to about 46.1 µM), for inactives: at the top dose activity change, negative = inhibition, hits mostly inhibitors | HEK293T ELG1-luciferase reporter, luminescence, 16 h; DNA damage induced by 5-fluorouridine; further: on the % scale 0 is the no-effect control and ±100 the full control effect; nearly all actives have a fitted effect of over 55% in size
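In this reporter screen, reduction of luminescence relative to DMSO vehicle indicated activity. Compounds and 5-fluorouridine were added together to 2,000 cells per well, incubated for 16 hr at 37 °C, then developed with ONE-Glo.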
* marks the source's active call; other numbers are inactive results; [ ] = another dose, or the depositor's remark. Most compounds without a hit are left out; they make up all but 9.4% or so of the library. The call rests on the fitted dose curve; in most records, active means well fitted curve in the direction sought with a large enough effect; inconclusive means small, poorly fitted or top-dose-only effect, or another doubt; inactive means no such curve, though single readings can be large; an effect the other way counts as inactive or inconclusive. Potency means the concentration at half of the fitted maximal effect.

What do the screens show for `Cc1ccc(C(=O)N/N=C2\CCc3ccccc32)c(C)c1`?
FLuc counter: 4.8µM*; NPC1 promoter act: inconclusive; Rab9 prom act: 2.2µM*; SMN2 splice enh: 0.79µM*; ELG1 genotoxic: 2.3µM*; ELG1 repair inh: inconclusive

What do the screens show for `Cc1nn2c(=O)cc(COC(=O)c3ccc(NC(=O)CCc4ccccc4)cc3)nc2s1`?
FLuc counter: -4%

What do the screens show for `O=C(NCc1ccc2c(c1)CCO2)Nc1ccccc1`?
FLuc counter: 15µM*; NPC1 promoter act: 3.5µM*; Rab9 prom act: 3.2µM*; ELG1 genotoxic: inconclusive; ELG1 repair inh: inconclusive

What do the screens show for `C=CCn1cc(C(=O)NCCCOCC)c(=O)c2cc(S(=O)(=O)N(CC)CC)ccc21`?
FLuc counter: 0%; NPC1 promoter act: 0%; Rab9 prom act: -4%; SMN2 splice enh: -19%; ELG1 genotoxic: -2%; ELG1 repair inh: 18µM*

Results for O=C(Nc1ccc2oc(-c3ccccc3)nc2c1)c1ccc2c(c1)OCCO2 ?
FLuc counter: 5.4µM*; NPC1 promoter act: 0%; Rab9 prom act: 18%; SMN2 splice enh: -46%; ELG1 genotoxic: -11%; ELG1 repair inh: inconclusive

Results for Cc1ccc(S(=O)(=O)N(CC(=O)Nc2c(C)cccc2C)c2cccc(Cl)c2)cc1 ?
FLuc counter: -11%; SMN2 splice enh: 13%

How did CCOc1ccc(OCC)c(NC(=O)c2cnc3c(-c4ccccc4)c(C)nn3c2C)c1 do in these assays?
FLuc counter: -1%

What do the screens show for `COc1cccc(CNC(=O)c2cnc(N3CCCC3)nc2C)c1`?
FLuc counter: -8%

How did Cc1ccc(C(=O)Nc2ccc3c(c2)ncn3C)cc1 do in these assays?
FLuc counter: -3%[2.3 µM]; NPC1 promoter act: 3.2µM*; Rab9 prom act: 4µM*; SMN2 splice enh: 2.5µM*; ELG1 genotoxic: inconclusive; ELG1 repair inh: inconclusive

What do the screens show for `COc1ccc(-c2nn(-c3ccccc3)cc2/C=C/C(=O)NCCCn2ccnc2)cc1OC`?
FLuc counter: 27µM*; NPC1 promoter act: 0%; Rab9 prom act: 4%; ELG1 genotoxic: -10%; ELG1 repair inh: 16µM*

What do the screens show for `CCCCN(C(=O)NC(=O)Nc1nc2ccc(OC)cc2s1)S(C)(=O)=O`?
FLuc counter: 24µM*; NPC1 promoter act: inconclusive; Rab9 prom act: inconclusive; SMN2 splice enh: 22µM*; ELG1 genotoxic: 8.2µM*; ELG1 repair inh: inconclusive

How did CCOC(=O)N(C)S(=O)(=O)c1ccccc1[N+](=O)[O-] do in these assays?
FLuc counter: -2%; NPC1 promoter act: -7%; Rab9 prom act: -2%; SMN2 splice enh: 7%; ELG1 genotoxic: -3%; ELG1 repair inh: 7%

How did CCCOc1ccc(/C=N/NC(=O)CSCc2ccc([N+](=O)[O-])cc2)cc1OCC do in these assays?
FLuc counter: 3%; NPC1 promoter act: -3%; Rab9 prom act: -1%; SMN2 splice enh: -14%; ELG1 genotoxic: -7%; ELG1 repair inh: 23µM*

Results for CCCOc1ccc(Cn2c(=O)sc3ccccc32)cc1 ?
FLuc counter: -14%; SMN2 splice enh: -18%

What do the screens show for `CCOc1ccc(/C=N/NC(=O)c2cc3c(OC)cc(OC)cc3[nH]2)cc1OC`?
FLuc counter: 15µM*; NPC1 promoter act: -2%; Rab9 prom act: -2%; ELG1 genotoxic: -9%; ELG1 repair inh: 23µM*

What do the screens show for `N#Cc1c(NC(=S)NC(=O)c2ccccc2)sc2c1CCCC2`?
FLuc counter: inconclusive; NPC1 promoter act: 25%; Rab9 prom act: inconclusive; SMN2 splice enh: 16%; ELG1 genotoxic: 11%; ELG1 repair inh: inconclusive
